Among the test systems are DU-145 prostate; K-562 leukemia; MALME-3M melanoma; MDA-MB-231 breast; RXF 393 renal; SF-268 CNS; SF-295 CNS; SF-539 CNS; UACC-257 melanoma; M14 melanoma.
Common to all, as to test: NCI-60 one-dose screen, 48 h (100 = growth as untreated, 0 = no growth, -100 = all killed)
Common to all, as to details: 10 µM unless noted

The panel holds about 83,000 compounds, 20% with a hit somewhere; the sample as a whole holds those more often.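 Each cell line was grown in a 96-well plate and treated with one concentration of compound for 48 hours. Values below 10 were considered active.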 A number with no mark means an inactive call. Activity calls are given as the source filed them.

`NC(N)=N/N=C\c1c[nH]c2ccc(Br)cc12`: the growth with DU-145 prostate was 96.2%; with K-562 leukemia, 74.6%; in the test on MALME-3M melanoma, 76.8%; in the test with MDA-MB-231 breast, 101%; with RXF 393 renal it was 99%; in the test with SF-268 CNS, 64.6%. For the same molecule, the growth was 79.9% in the test with SF-295 CNS, 84% in the test with SF-539 CNS, 69.3% in the test on UACC-257 melanoma and 94.1% in the test on M14 melanoma.
Turning to `COC(=O)C12CC(NC(=O)c3csc([C@@H](C[C@H](C(C)C)N(C)C(=O)[C@@H](NC(=O)[C@H]4CCCCN4C)C4CC4)OC(C)=O)n3)(C1)C2`, the growth in the test with DU-145 prostate was 4.38% (active); with K-562 leukemia, 7.65% (active); with MALME-3M melanoma it was 70%; with MDA-MB-231 breast it was -0.474% (active); with RXF 393 renal, 14.5%; in the test on SF-268 CNS it was 21.9%. Further, the growth in the test on SF-295 CNS is 6.6% (active); in the test with SF-539 CNS, -28.5% (active); with UACC-257 melanoma, 42.2%; in the test on M14 melanoma it was 14.8%.
Turning to `CNC12C3C4C1C1C2C3C41C(=O)N[C@H](C(=O)N(C)[C@H](C[C@@H](OC(C)=O)c1nc(C(=O)N[C@@H](Cc2ccccc2)C[C@H](C)C(=O)OC)cs1)C(C)C)C1CC1` (stereo not given in full), the growth is -1.19% (active) in the test on DU-145 prostate; 0.86% (active) with K-562 leukemia; 34% in the test with MALME-3M melanoma; 0.928% (active) in the test with MDA-MB-231 breast; 25.5% in the test on RXF 393 renal; 14.4% with SF-268 CNS. Besides, the growth was 7.26% (active) with SF-295 CNS, -1.2% (active) in the test on SF-539 CNS, 41.1% with UACC-257 melanoma and 4.03% (active) in the test with M14 melanoma.
For `C/C(CC(C)(C)N1CC1)=N\NC(=O)Nc1cccc2ccccc12`, the growth in the test with DU-145 prostate is 68.2%; with K-562 leukemia, 78.2%; with MALME-3M melanoma, 74.5%; in the test on MDA-MB-231 breast, 58.3%; with RXF 393 renal, 39.2%; in the test on SF-268 CNS, 52.9%. Also, the growth was 67% in the test with SF-295 CNS, 70.3% with SF-539 CNS, 86.4% with UACC-257 melanoma and 72.8% in the test on M14 melanoma.
As for `CCn1c2ccccc2c2cc(C(=O)c3cccc4c3CCCN4)ccc21`, the growth was 102% in the test with DU-145 prostate; 101% in the test on K-562 leukemia; 107% in the test on MALME-3M melanoma; 98.1% in the test on MDA-MB-231 breast; 104% with RXF 393 renal; 102% in the test with SF-268 CNS. Also, the growth was 103% in the test on SF-295 CNS, 111% in the test with SF-539 CNS, 113% in the test with UACC-257 melanoma and 96.9% with M14 melanoma.
Take `COc1ccc(Nc2ccnc3cc(Cl)ccc23)cc1CN(CCCl)CCCl`: the growth in the test on DU-145 prostate was -26.4% (active); with K-562 leukemia, 0.691% (active); in the test on MALME-3M melanoma it was -85.3% (active); in the test on MDA-MB-231 breast, 0.96% (active); in the test with RXF 393 renal, -72.3% (active); in the test on SF-268 CNS, -29.3% (active). Besides, the growth was -24.8% (active) in the test with SF-295 CNS, -75.8% (active) in the test on SF-539 CNS, -39.1% (active) with UACC-257 melanoma and -58.4% (active) in the test with M14 melanoma.
As for `COC(=O)[C@@H](C)C[C@H](Cc1ccccc1)NC(=O)c1csc([C@@H](C[C@H](C(C)C)N(C)C(=O)[C@@H](NC(=O)[C@H]2CCCCN2C)C2CCCCC2)OC(C)=O)n1`, the growth is 6.23% (active) in the test with DU-145 prostate; -0.636% (active) in the test with K-562 leukemia; 56.9% in the test with MALME-3M melanoma; -3.53% (active) in the test on MDA-MB-231 breast; 65.5% in the test on RXF 393 renal; 8.92% (active) in the test with SF-268 CNS. In addition, the growth in the test on SF-295 CNS is -3.03% (active); with SF-539 CNS it was -22.3% (active); in the test on UACC-257 melanoma, 48%; in the test on M14 melanoma it was -35.1% (active).
As for `COc1cccc(/C=C/[N+](=O)[O-])c1`, the growth in the test with DU-145 prostate was -2.85% (active); with K-562 leukemia, 7.02% (active); with MALME-3M melanoma, 89.8%; in the test on MDA-MB-231 breast it was 87.6%; in the test on RXF 393 renal, -60.7% (active); in the test on SF-268 CNS, 78.2%. For the same molecule, the growth in the test on SF-295 CNS is 84.3%; with SF-539 CNS it was 50.8%; with UACC-257 melanoma, 83.1%; in the test with M14 melanoma, 12.3%.
In the case of `CN1C(=O)C(=Cc2cn(CCCCCCn3c4ccccc4c(=O)c4ccccc43)c3ccccc23)C(=O)N(C)C1=O`, the growth was 105% in the test with DU-145 prostate; 88.3% in the test with K-562 leukemia; 103% in the test on MALME-3M melanoma; 103% in the test with MDA-MB-231 breast; 115% in the test with RXF 393 renal; 94.6% in the test on SF-268 CNS. The growth was 95% in the test on SF-295 CNS, 86% in the test on SF-539 CNS, 104% with UACC-257 melanoma and 94% with M14 melanoma.
With `CCn1nccc1NC(=O)C(=O)c1cn(Cc2ccc(F)cc2)c2cccc(OC)c12`, the growth in the test on DU-145 prostate was 106%; in the test on K-562 leukemia it was 79.9%; with MALME-3M melanoma it was 109%; in the test with MDA-MB-231 breast it was 91.9%; in the test on RXF 393 renal it was 90.1%; in the test with SF-268 CNS it was 98.1%. Also, the growth is 106% in the test with SF-295 CNS, 98.1% with SF-539 CNS, 97.6% with UACC-257 melanoma and 88.1% in the test with M14 melanoma.
`O=C(N/N=C\c1ccc(N(CCCl)CCCl)cc1Cl)c1cccnc1`: the growth in the test with DU-145 prostate is 94.4%; in the test on K-562 leukemia, 82%; in the test on MALME-3M melanoma, 116%; in the test with MDA-MB-231 breast, 85%; in the test on RXF 393 renal it was 82.8%; in the test with SF-268 CNS, 99.1%. Besides, the growth with SF-295 CNS was 59.6%; in the test on SF-539 CNS, 95.3%; in the test on UACC-257 melanoma it was -10.9% (active); in the test with M14 melanoma, 98%.
Regarding `COc1cccc2c1c(C(=O)C(=O)Nc1cc(C)no1)cn2Cc1ccc(F)cc1`, the growth is 74.2% with DU-145 prostate; 13.4% in the test on K-562 leukemia; 69.3% in the test on MALME-3M melanoma; 77.5% in the test with MDA-MB-231 breast; 77.4% in the test with RXF 393 renal; 64.3% with SF-268 CNS. Besides, the growth was 73.6% with SF-295 CNS, 67.2% with SF-539 CNS, 81.4% in the test with UACC-257 melanoma and 45.7% in the test with M14 melanoma.
Turning to `C[C@@]12CC=C3c4nc(Nc5cccc(O)c5)sc4CC[C@]3(C)[C@H]1CC[C@]1(C)C(=O)CC[C@@H]21`, the growth in the test on DU-145 prostate was 12.7%; in the test on K-562 leukemia it was 4.81% (active); in the test with MALME-3M melanoma, 35.3%; with MDA-MB-231 breast, 39.5%; with RXF 393 renal, -6.67% (active); in the test on SF-268 CNS, 43.1%. Moreover, the growth in the test on SF-295 CNS is -47.7% (active); with SF-539 CNS, -41.8% (active); in the test on UACC-257 melanoma it was 79.6%; in the test on M14 melanoma it was 54.8%.

For the origin of these results see PubChem BioAssay (NCI).
